# In PubChem BioAssay (NCATS):
# Calls of active or inactive are those of the source. The call rests on the fitted dose curve; in most records, active means well fitted curve in the direction sought with a large enough effect; inactive means no such curve, though single readings can be large or run the other way.
# Biological target: Alpha-galactosidase (Coffea arabica) (UniProt Q42656)
# Assay: Counterscreen for Glucocerebrosidase Inhibitors: qHTS Assay for Coffee Bean alpha-Galactosidase at pH 5.9 (AID 998);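 further: plate controls were uninhibited enzyme for no effect and no-enzyme basal signal for full effect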
# Settings: coffee bean alpha-galactosidase enzyme assay; series mostly up to 76.9 µM; activity, negative = inhibition: at the top concentration
# In short: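 Enzyme 2 nM + cpd (0.7 nM–77 uM titration) + 4-MU-alpha-Gal 80 uM, pH 5.9 citrate/Tween-20, RT 20 min, NaOH/glycine stop pH 10, fluor 365/440. Normalized to no-enzyme and full-activity controls; Hill-fit AC50.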
# Sequence of Alpha-galactosidase (Coffea arabica) (Q42656 whole entry, looked up): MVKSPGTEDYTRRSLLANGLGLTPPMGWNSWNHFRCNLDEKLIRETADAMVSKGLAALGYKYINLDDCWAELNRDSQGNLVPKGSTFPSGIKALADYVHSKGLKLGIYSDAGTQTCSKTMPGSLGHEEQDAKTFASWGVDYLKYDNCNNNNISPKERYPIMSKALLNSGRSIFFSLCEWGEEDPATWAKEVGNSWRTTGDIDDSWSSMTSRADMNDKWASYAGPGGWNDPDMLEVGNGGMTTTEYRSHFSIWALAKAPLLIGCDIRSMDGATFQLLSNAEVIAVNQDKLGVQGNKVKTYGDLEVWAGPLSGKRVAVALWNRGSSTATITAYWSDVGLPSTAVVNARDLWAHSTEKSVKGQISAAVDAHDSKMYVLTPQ
row,SMILES,"activity, negative = inhibition"
1,O=C1NCN(c2ccccc2)C12CCN(CCCC(c1ccc(F)cc1)c1ccc(F)cc1)CC2,-10.9% (inactive)
2,CN(C)CCN(Cc1cccs1)c1ccccn1,-1.7% (inactive)
3,CC1=C(CC(=O)O)c2cc(F)ccc2/C1=C\c1ccc(S(C)(=O)=O)cc1,-5.57% (inactive)
4,CN(C)CCCN1c2ccccc2Sc2ccc(C(F)(F)F)cc21,-1.14% (inactive)
5,O=C(CCCN1CCC(O)(c2cccc(C(F)(F)F)c2)CC1)c1ccc(F)cc1,2.2% (inactive)
6,Brc1c(NC2=NCCN2)ccc2nccnc12,-6.1% (inactive)
7,CCNC(=O)N1CCN(CCCC(c2ccc(F)cc2)c2ccc(F)cc2)CC1,-4.02% (inactive)
8,O=c1[nH]c2ccccc2n1CCCN1CCN(C(c2ccccc2)c2ccccc2)CC1,-4.19% (inactive)
9,CCCn1cnc2c1c(=O)n(CCCCC(C)=O)c(=O)n2C,-4.55% (inactive)
10,CN(C(=O)CCCOc1ccc2[nH]c(=O)ccc2c1)C1CCCCC1,1.34% (inactive)
